sPLA2-III inh = Inhibits HGIII-sPLA2 liposome hydrolysis, primary screen; Q9NZ20; QFRET BODIPY PC-A2 liposome hydrolysis, fluorescence; inhibition, % at 12.2 µM; 370,000 compounds, 0.56% hits;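 active means inhibition above mean plus 3 SD of compounds lying within the high and low control bounds, cut at about 19% in these data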;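 further: 0% = median of test compound wells and 100% = no enzyme DMSO wells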
Target sequence (Q9NZ20 whole entry, looked up): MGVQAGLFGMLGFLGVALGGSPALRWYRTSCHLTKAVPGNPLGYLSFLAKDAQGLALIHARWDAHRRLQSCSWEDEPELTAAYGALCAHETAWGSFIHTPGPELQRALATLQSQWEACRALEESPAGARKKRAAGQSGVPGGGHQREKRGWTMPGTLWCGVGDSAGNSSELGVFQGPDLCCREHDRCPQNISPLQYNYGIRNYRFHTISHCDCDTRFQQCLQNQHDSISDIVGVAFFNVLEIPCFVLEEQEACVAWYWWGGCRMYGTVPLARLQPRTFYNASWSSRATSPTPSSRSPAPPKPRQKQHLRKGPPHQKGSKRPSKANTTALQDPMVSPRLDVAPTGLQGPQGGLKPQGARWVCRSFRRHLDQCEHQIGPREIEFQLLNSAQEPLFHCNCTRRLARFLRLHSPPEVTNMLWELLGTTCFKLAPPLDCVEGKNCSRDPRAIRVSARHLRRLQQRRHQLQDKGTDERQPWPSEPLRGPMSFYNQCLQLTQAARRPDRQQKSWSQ
HTR5A inv ctr = inverse agonist of human HTR5A in OPRM1-OPRD1 counter-screen | HTR5A cell line, luminescence, inverse agonism | inhibition, % at 9.3 µM | 340,000 compounds, 0.083% hits | P47898 | AID 504634; in the data active means inhibition mostly above about 23%, no sharp cut-off; inactive means mostly below about 18%;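 further: 0% = cells with DMSO and 100% = no-cell wells with DMSO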
m5-HT2A agonist = agonists of mouse serotonin 5-HT2A receptor (HTR2A); CHO-K1 mHTR2A beta-arrestin complementation, luminescence; percent of 30 µM serotonin response; AID 624169; P35363; 360,000 compounds, 0.66% hits; activation, % at 7.6 µM;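 active means activation above a run cutoff, the mean activation of all tested compounds plus 3 SD, cut at about 14% in these data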;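 further: 0% = plate median of compound wells and 100% = 30 µM serotonin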
HTR5A ag = HTR5A agonism, opioid heterodimer counter-screen | AID 504692 | activation, % at 9.3 µM | P47898 | HTR5A agonist assay, luminescence, cell-based | 340,000 compounds, 0.61% hits; in the data active means activation mostly above about 9.5%, no sharp cut-off; inactive means mostly below about 7.6%;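 further: 0% = cells with vehicle only and 100% = reference agonist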
OPRM1-OPRD1 inv = inverse agonist of human OPRM1-OPRD1 heterodimerization; cell-based MOR-DOR heterodimer luminescence, inverse agonism; inhibition, % at 9.3 µM; 340,000 compounds, 0.21% hits; in the data active means inhibition above about 22%, passing the limit was not always enough;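 further: 0% = cells with DMSO and 100% = wells without cells with DMSO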
OPRM1-OPRD1 ag = OPRM1-OPRD1 heterodimerization agonism | cells, luminescence | AID 504326 | 340,000 compounds, 0.3% hits | activation, % at 9.3 µM; in the data active means activation above about 18%;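 further: 0% = vehicle-treated cells and 100% = reference agonist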
* marks the source's active call; other numbers are inactive results. An excerpt weighted towards active compounds, which were near 2.2% of everything screened.

For O=C(Nc1ccccn1)c1ccc2ccccc2n1 the results were sPLA2-III inh 1, HTR5A inv ctr -11, m5-HT2A agonist -4, HTR5A ag 8.9*, OPRM1-OPRD1 inv 13 and OPRM1-OPRD1 ag -3.
Screening CCN(c1ccccc1)S(=O)(=O)c1ccc(Cl)c(NC(=O)c2ccc(=O)[nH]n2)c1 returned sPLA2-III inh -30, HTR5A inv ctr -30, m5-HT2A agonist 0, HTR5A ag 12*, OPRM1-OPRD1 inv -15 and OPRM1-OPRD1 ag 4.
Screening CCOC(=O)[C@]12CCCC=C1N(CCCOC)C(=O)[C@@H]2CC(=O)NCc1cccc2ccccc12 returned sPLA2-III inh -9.
Cn1ncc2c(O/N=C(\N)c3ccc(C(C)(C)C)cc3)ncnc21 was read as HTR5A inv ctr -166, m5-HT2A agonist -1, HTR5A ag 68*, OPRM1-OPRD1 inv inactive and OPRM1-OPRD1 ag 182*.
For O=C(OC12CCCN(C1)/C(=C/c1ccc(Cl)cc1)C2)C1CCCC1 (stereo unspecified) the results were sPLA2-III inh 3.
Screening Cc1nn(C(C)C(=O)c2cccc(Cl)c2)c(C)c1[N+](=O)[O-] (stereo unspecified) returned sPLA2-III inh 7, HTR5A inv ctr 14, m5-HT2A agonist 5, HTR5A ag 0, OPRM1-OPRD1 inv 7 and OPRM1-OPRD1 ag -1.
CC(C)CNc1nc(N)c([N+](=O)[O-])c(NCC2CCCO2)n1 (stereo unspecified) was read as sPLA2-III inh -3, HTR5A inv ctr -5, m5-HT2A agonist 5, HTR5A ag 3, OPRM1-OPRD1 inv 2 and OPRM1-OPRD1 ag 0.
For Cc1ccc(-c2nnc(N3CCN(c4ccccn4)CC3)c3ccccc23)cc1 the results were sPLA2-III inh -3, HTR5A inv ctr -12, m5-HT2A agonist 4, HTR5A ag 13*, OPRM1-OPRD1 inv 3 and OPRM1-OPRD1 ag -1.
For CC1CCN(c2ccc(C(=O)O)cc2NS(=O)(=O)c2ccccc2[N+](=O)[O-])CC1 the results were sPLA2-III inh -13.
Screening O=C(CSc1nc2c(cnn2-c2ccc(F)cc2)c(=O)[nH]1)N1CCOCC1 returned sPLA2-III inh 8, HTR5A inv ctr 16, m5-HT2A agonist 5, HTR5A ag 7, OPRM1-OPRD1 inv 9 and OPRM1-OPRD1 ag -1.
For COC(=O)c1cccc(Cn2ccc3ccc(-c4ccc5ccn(C(=O)c6cccc(OC)c6)c5c4)cc32)c1 the results were sPLA2-III inh 6.
For CN(c1cccc(NC(=O)CCSc2ccccc2)c1)S(C)(=O)=O the results were sPLA2-III inh -8, HTR5A inv ctr 5, m5-HT2A agonist -3, HTR5A ag 0, OPRM1-OPRD1 inv -4 and OPRM1-OPRD1 ag 1.
`Cc1nc2ccc(NS(=O)(=O)c3cccc([N+](=O)[O-])c3)cc2s1` gave sPLA2-III inh -12, HTR5A inv ctr -37, m5-HT2A agonist 5, HTR5A ag 9.0*, OPRM1-OPRD1 inv -3 and OPRM1-OPRD1 ag 1.
`COC(=O)[C@]12C[C@H](CC(=O)NCc3cccc4ccccc34)C(=O)N(Cc3ccco3)C1=C[C@H](COCc1ccccc1)O[C@@H]2C` gave sPLA2-III inh -13.
Cc1cc(C)c2sc(N(CCCN(C)C)C(=O)c3ccc(S(=O)(=O)N4CCc5ccccc5C4)cc3)nc2c1 was read as HTR5A inv ctr -82, m5-HT2A agonist 0, HTR5A ag 33*, OPRM1-OPRD1 inv -158 and OPRM1-OPRD1 ag 29*.
For Cn1c(=NC(=O)CCl)sc2ccccc21 the results were sPLA2-III inh -2, HTR5A inv ctr -78, m5-HT2A agonist -1, HTR5A ag 57*, OPRM1-OPRD1 inv -274 and OPRM1-OPRD1 ag 47*.
Screening COc1cccc(-c2cc(C(=O)NC3CCCCC3)no2)c1 returned sPLA2-III inh -2, HTR5A inv ctr -17, m5-HT2A agonist -7, HTR5A ag 6, OPRM1-OPRD1 inv -11 and OPRM1-OPRD1 ag 2.
Screening CC(C)Oc1ccc(/C=N/NC(N)=S)cc1 returned sPLA2-III inh 18, HTR5A inv ctr -9, m5-HT2A agonist -3, HTR5A ag 3, OPRM1-OPRD1 inv 9 and OPRM1-OPRD1 ag -2.
Screening C[C@@H]1COc2cc(F)ccc2S(=O)(=O)N1C returned sPLA2-III inh 2.
CCCCCn1nnnc1C1(C)Cn2nccc2C(=O)N1Cc1ccco1 (stereo unspecified) was read as sPLA2-III inh -1.

Bioassay records (PubChem)
